Assay results published in the supplement of paper PMC7411054.
Structures can show the parent of a compound that is named as a salt.

Legend:
Test in all cases: phenotypically active (imaging signature differs from DMSO and reproducible) at any of 0.3-9 uM (binary (1 = active, 0 = inactive)); higher = active
Settings in all cases: treatment time: 24 h
[1] = system: A549-ACTB-RAB5A
How it was run: (§1)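 Four wells per concentration (0.3, 1, 3 or 9 µM) were treated for 24 h in each of fifteen gene-edited reporter lines from A549, HepG2 and WPMY1 cells, then imaged live. After normalising live-cell features to solvent control wells, deviation was defined as ≥3 of 4 wells lying past the 95th percentile of control Euclidean distances. Reproducibility was defined as a median replicate Pearson correlation above the 95th percentile of non-replicates. Both had to hold for phenotypic activity.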

[2] = system: A549-CANX-COX4
How it was run: as §1

[3] = system: A549-GM130-SQSTM1
How it was run: as §1

[4] = system: A549-TP53BP1-CLTA
How it was run: as §1

[5] = system: A549-TUBA1B-RELA
How it was run: as §1

[6] = system: HepG2-ACTB-RAB5A
How it was run: as §1

[7] = system: HepG2-CANX-COX4
How it was run: as §1

[8] = system: HepG2-GM130-SQSTM1
How it was run: as §1

[9] = system: HepG2-TP53BP1-CLTA
How it was run: as §1

[10] = system: HepG2-TUBA1B-RELA
How it was run: as §1

[11] = system: WPMY1-ACTB-RAB5A
How it was run: as §1

[12] = system: WPMY1-CANX-COX4
How it was run: as §1

[13] = system: WPMY1-GM130-SQSTM1
How it was run: as §1

[14] = system: WPMY1-TP53BP1-CLTA
How it was run: as §1

[15] = system: WPMY1-TUBA1B-RELA
How it was run: as §1

Measured: phenotypically active

Cc1ccc(-c2c(-c3nn(C)c4ncnc(N5CC[C@H](N6CCCCC6)C5)c34)cnn2C)cc1
inactive: [1] 0 | [2] 0 | [3] 0 | [4] 0 | [5] 0 | [6] 0 | [7] 0 | [8] 0 | [9] 0 | [10] 0 | [11] 0 | [12] 0 | [13] 0 | [14] 0 | [15] 0

CCN[C@H]1C[C@H](C)S(=O)(=O)c2sc(S(N)(=O)=O)cc21 [dorzolamide]
inactive: [1] 0 | [2] 0 | [3] 0 | [4] 0 | [5] 0 | [6] 0 | [7] 0 | [8] 0 | [9] 0 | [10] 0 | [11] 0 | [12] 0 | [13] 0 | [14] 0 | [15] 0

COC(=O)c1c(-c2cc(OC)c(OC)c(OC)c2)c2ccnc(OCc3ncccn3)c2c(=O)n1Cc1ccnc(C)c1 [T 0156 hydrochloride]
inactive: [1] 0 | [2] 0 | [3] 0 | [4] 0 | [5] 0 | [6] 0 | [7] 0 | [8] 0 | [9] 0 | [10] 0 | [11] 0 | [12] 0 | [13] 0 | [14] 0 | [15] 0

NC(=O)c1cn(Cc2c(F)cccc2F)nn1 [rufinamide]
inactive: [1] 0 | [2] 0 | [3] 0 | [4] 0 | [5] 0 | [6] 0 | [7] 0 | [8] 0 | [9] 0 | [10] 0 | [11] 0 | [12] 0 | [13] 0 | [14] 0 | [15] 0

COc1ccc(C(=O)Nc2sc3c(c2C(N)=O)CCCC3)cc1OC
inactive: [1] 0 | [2] 0 | [3] 0 | [4] 0 | [5] 0 | [6] 0 | [7] 0 | [8] 0 | [9] 0 | [10] 0 | [11] 0 | [12] 0 | [13] 0 | [14] 0 | [15] 0

COc1ccc(C(=O)C2CCN(CC(=O)N(Cc3nc4c(c(=O)[nH]3)COCC4)CC3CC3)CC2)cc1
inactive: [1] 0 | [2] 0 | [3] 0 | [4] 0 | [5] 0 | [6] 0 | [7] 0 | [8] 0 | [9] 0 | [10] 0 | [11] 0 | [12] 0 | [13] 0 | [14] 0 | [15] 0

CC(C(=O)Nc1cccc(/N=C/c2c(O)ccc3ccccc23)c1)c1ccccc1 (stereo not given) [Salermide]
inactive: [1] 0 | [2] 0 | [3] 0 | [4] 0 | [5] 0 | [6] 0 | [7] 0 | [8] 0 | [9] 0 | [10] 0 | [11] 0 | [12] 0 | [13] 0 | [14] 0 | [15] 0

C[C@H](N[C@@H](CCc1ccccc1)C(=O)O)C(=O)N1CCC[C@H]1C(=O)O [enalaprilat]
inactive: [1] 0 | [2] 0 | [3] 0 | [4] 0 | [5] 0 | [6] 0 | [7] 0 | [8] 0 | [9] 0 | [10] 0 | [11] 0 | [12] 0 | [13] 0 | [14] 0 | [15] 0

CN1CC(=O)N2[C@H](c3ccc4c(c3)OCO4)c3[nH]c4ccccc4c3C[C@@H]2C1=O [tadalafil]
inactive: [1] 0 | [2] 0 | [3] 0 | [4] 0 | [5] 0 | [6] 0 | [7] 0 | [8] 0 | [9] 0 | [10] 0 | [11] 0 | [12] 0 | [13] 0 | [14] 0 | [15] 0

CN(C)CCC[C@@]1(c2ccc(F)cc2)OCc2cc(C#N)ccc21 [escitalopram]
inactive: [1] 0 | [2] 0 | [3] 0 | [4] 0 | [5] 0 | [6] 0 | [7] 0 | [8] 0 | [9] 0 | [10] 0 | [11] 0 | [12] 0 | [13] 0 | [14] 0 | [15] 0

O=S(=O)(N[C@H](CO)C(C(F)(F)F)C(F)(F)F)c1ccc(Cl)s1 [begacestat]
inactive: [1] 0 | [2] 0 | [3] 0 | [4] 0 | [5] 0 | [6] 0 | [7] 0 | [8] 0 | [9] 0 | [10] 0 | [11] 0 | [12] 0 | [13] 0 | [14] 0 | [15] 0
